This is a sample that favours compounds with a hit; in the whole collection about 1.6% have one here.
KCNQ2 enhance: potentiators of rat KCNQ2 potassium channel; Potassium voltage-gated channel subfamily KQT member 2 (Rattus norvegicus), O88943; CHO-K1 KCNQ2, FluxOR thallium flux fluorescence; active compounds read high; B-score at 10 µM; 0.54% of 310,000 active; AID 2239, 2010;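 active = fluorescence ratio B-score at least 3 SD of library B-scores, with initial fluorescence B-score within 3 of them, cut at about 5.3 in these data; same plate scores as AID 2156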;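 also: B-score of peak minus minimum over baseline fluorescence ratio after K+ and Tl+ stimulus; positive B-score means potentiation of KCNQ2 with more thallium influx and brighter signal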
Target sequence (O88943 whole entry, looked up): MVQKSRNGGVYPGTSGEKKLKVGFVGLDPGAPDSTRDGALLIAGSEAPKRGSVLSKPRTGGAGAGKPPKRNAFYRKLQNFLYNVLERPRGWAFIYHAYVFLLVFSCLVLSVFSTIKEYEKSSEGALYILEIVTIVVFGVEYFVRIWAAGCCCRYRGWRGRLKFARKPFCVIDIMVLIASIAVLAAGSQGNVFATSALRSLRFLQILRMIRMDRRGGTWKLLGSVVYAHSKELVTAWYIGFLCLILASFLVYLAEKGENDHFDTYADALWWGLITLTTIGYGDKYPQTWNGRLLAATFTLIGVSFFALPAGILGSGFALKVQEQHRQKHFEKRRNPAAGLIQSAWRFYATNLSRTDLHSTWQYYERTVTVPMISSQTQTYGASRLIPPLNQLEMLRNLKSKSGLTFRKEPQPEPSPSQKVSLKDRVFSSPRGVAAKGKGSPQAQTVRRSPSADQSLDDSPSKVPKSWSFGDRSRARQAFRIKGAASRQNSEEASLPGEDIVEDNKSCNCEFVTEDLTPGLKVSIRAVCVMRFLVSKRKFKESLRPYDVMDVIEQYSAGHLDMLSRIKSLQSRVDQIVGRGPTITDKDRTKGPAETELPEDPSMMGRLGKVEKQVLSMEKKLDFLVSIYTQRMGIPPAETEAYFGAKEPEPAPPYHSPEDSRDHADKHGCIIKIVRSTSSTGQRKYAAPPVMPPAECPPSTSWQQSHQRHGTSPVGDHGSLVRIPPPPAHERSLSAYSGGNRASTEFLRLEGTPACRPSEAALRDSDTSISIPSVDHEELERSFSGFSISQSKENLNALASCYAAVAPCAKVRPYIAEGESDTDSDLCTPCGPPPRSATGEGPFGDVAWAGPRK
KCNQ2 inh: rat KCNQ2 potassium channel inhibitors, primary screen, cell-based, CHO-K1, FluxOR thallium flux, B-score; Potassium voltage-gated channel subfamily KQT member 2 (Rattus norvegicus), O88943; 20 min; active compounds read low; B-score at 10 µM; 1.1% of 310,000 active; AID 2156, 2009;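 active = fluorescence ratio B-score at most minus 3 library SDs, with starting brightness B-score within 2 library SDs, cut at about -5.5 in these data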
Kir21 conf inh: mouse Kir2.1 channel blockers, retest, confirmation, cell-based, FluxOR thallium flux, duplicate. shares compounds with KCNQ2 enhance. Kir2.1-expressing cells, FluxOR thallium flux fluorescence; active compounds read low. Tl flux remaining, % of negative control (active compounds read low), % at 10 µM. 41% of 2,300 active. AID 2032, 2009;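 active = Primary-screen hit whose thallium flux fell at least 3 control SD below untreated wells in both duplicates, with normal baseline fluorescence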
HEK293 ctr: parental HEK293 activity in Kir2.1 inhibitor counter-screen. shares compounds with KCNQ2 enhance. parental HEK293 cells, FluxOR thallium flux fluorescence; 0% = unstimulated blank wells. FluxOR signal as % of negative control (100 = no effect), % at 10 µM. 19% of 2,300 active;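 active = dye signal at least 3 control SD above or below untreated wells in both duplicates, raw fluorescence within 3, either direction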;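 also: percent is based on the flux ratio of peak minus minimum fluorescence over baseline F0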
CHO-K1 Tl ctr: nonspecific thallium flux increase in parental CHO-K1, confirmation, counter-screen for KCNQ2 potentiator project, cell-based, FluxOR thallium flux, duplicate | AID 2282, 2010 | activity increase over 3SD of controls, % at 10 µM | 43% of 1,200 active | parental CHO-K1 cells, FluxOR thallium flux fluorescence; zero = vehicle mean+3SD, 100% = vehicle-minus-blank window | shares compounds with KCNQ2 enhance;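 active = signal rise of at least 3 SD above the untreated control mean, in both duplicate wells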;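 also: counter screen of KCNQ2 potentiator hits so any rise reflects channel-independent effects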
KCNQ1 pot spec: human KCNQ1 channel potentiation off-target, confirmation, selectivity assay for KCNQ2 potentiator project, cell-based, CHO, FluxOR thallium flux | shares compounds with KCNQ2 enhance | activation over 3SD threshold, % at 10 µM | CHO KCNQ1 stable, FluxOR thallium flux fluorescence; beyond 3SD, as % of vehicle-control signal | 28% of 1,200 active;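 active = fluorescence ratio rise of at least 3 SD of vehicle wells above their mean, in both replicate wells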
KCNQ2 pot confirm: rat KCNQ2 channel potentiators, confirmation, cell-based, CHO, FluxOR thallium flux, duplicate; shares compounds with KCNQ2 enhance; CHO-KCNQ2 cells, FluxOR thallium flux fluorescence; potentiation, less the hit threshold, % at 10 µM; 68% of 1,200 active; AID 2287, 2010;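 active = fluorescence ratio rising 3 SD or more over the vehicle control mean in both replicates, plus primary screen hit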;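 also: peak minus minimum thallium fluorescence divided by baseline after K/Tl stimulus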
Kir2-1 sel: mouse Kir2.1 channel activation off-target, confirmation, selectivity assay for KCNQ2 potentiator project, cell-based, HEK293, FluxOR thallium flux | shares compounds with KCNQ2 enhance | HEK293 Kir2.1, FluxOR thallium flux fluorescence | activity over 3SD threshold, % at 10 µM | 2% of 1,200 active;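 active = fluorescence ratio rise of at least 3 SD above the vehicle-control mean, seen in both replicates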
KCNQ2 W236L pot: potentiators of retigabine-insensitive KCNQ2 W236L, mechanism study for KCNQ2 potentiator project, cell-based, rat KCNQ2 W236L, CHO, automated patch clamp; shares compounds with KCNQ2 enhance; current increase over 3SD of negative controls (%), active compounds read high, % at 25 µM; automated patch clamp current; AID 2558, 2010; 10% of 940 active;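 active = current increase at least 3 SD of the untreated controls above them in both duplicate recordings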
Large screens that a line does not name were inactive (follow-up assays come after a bar, where shown).

O=C(Nc1ccccc1)N1CCc2c([nH]c3ccccc23)C1C(F)(F)F (stereo not drawn)	none (no result: KCNQ2 enhance)
COc1ccc(OC)c(-c2nn(-c3ccccc3)cc2C(=O)NCC(c2cccs2)N2CCOCC2)c1 (stereo not drawn)	none (no result: KCNQ2 enhance)
O=C(CSc1ncccc1C(=O)O)Nc1ccc2c(c1)OCCO2	none (no result: KCNQ2 enhance)
O=C1CC(N2CCN(c3ccc(F)cc3)CC2)C(=O)N1c1ccc2c(c1)OCO2 (stereo not drawn)	none
CCOc1cc(CNCc2ccncc2)cc(Br)c1OCc1ccccc1F	none (no result: KCNQ2 enhance) | Kir21 conf inh 52% | HEK293 ctr inactive
COc1ccc(CC(=O)Nc2ccccc2N2CCCC2)cc1	none | Kir21 conf inh 62% | HEK293 ctr inactive
Cc1c(C)n(C(=O)CN2CCC(C(N)=O)CC2)c2ccccc12	none (no result: KCNQ2 enhance)
Cc1cc2c3c([nH]c2cc1S(=O)(=O)N1CCC2(CC1)OCCO2)CC(C)(C)CC3=O	KCNQ2 enhance 5.46 | Kir21 conf inh inactive | HEK293 ctr 62.5% | CHO-K1 Tl ctr inactive | KCNQ1 pot spec inactive | KCNQ2 pot confirm inactive | Kir2-1 sel inactive
Cc1nnsc1S(=O)(=O)c1ccccc1	none (no result: KCNQ2 enhance)
CC(C)c1nc(SCC(=O)N2CCOCC2)c2c(=O)n(C)c(=O)n(C)c2n1	none
NC1=NC[C@H](c2ccccc2)N1CCCCC1CCCCC1	none (no result: KCNQ2 enhance) | Kir21 conf inh 38% | HEK293 ctr inactive
CCN(CC)CC(=O)N1c2ccccc2Sc2ccccc21	none
COC(=O)C1=NN(C(=O)c2ccc(Cl)cc2)C(O)(c2ccccc2)C1 (stereo not drawn)	KCNQ2 enhance 7.22 | Kir21 conf inh inactive | HEK293 ctr 424.0% | CHO-K1 Tl ctr inactive | KCNQ1 pot spec 94.6 | KCNQ2 pot confirm 54.8 | Kir2-1 sel inactive | KCNQ2 W236L pot inactive
CC(NC(=S)NC1CCCCC1)c1ccc(C(C)(C)C)cc1 (stereo not drawn)	KCNQ2 enhance 9.9 | Kir21 conf inh inactive | HEK293 ctr inactive | CHO-K1 Tl ctr inactive | KCNQ1 pot spec inactive | KCNQ2 pot confirm 16 | Kir2-1 sel inactive | KCNQ2 W236L pot inactive
O=C(CCc1ccccc1)NC1CCSC1=O (stereo not drawn)	none
O=C(Cc1csc(Nc2nc(=S)[nH]c3ccccc23)n1)N1CCN(c2cccc(C(F)(F)F)c2)CC1	none (no result: KCNQ2 enhance)
c1ccc2c(c1)ncn2-c1ncnc2sc3c(c12)CCCC3	none
O=C(CCC1CCCCC1)Nc1c2c(nn1-c1ccc(F)cc1)CS(=O)C2 (stereo not drawn)	KCNQ2 enhance 10 | Kir21 conf inh inactive | HEK293 ctr inactive | CHO-K1 Tl ctr inactive | KCNQ1 pot spec 19 | KCNQ2 pot confirm 47 | Kir2-1 sel inactive | KCNQ2 W236L pot inactive
CCN(CC)CCn1c(NCc2ccco2)nc2ccccc21	none
CC(C)CC(C)NC(=O)c1ccc(C(F)(F)F)cc1 (stereo not drawn)	none
O=C1CC(=C(c2ccccc2)c2ccccc2)C(=O)N1CCCN1CCN(c2cccc(Cl)c2)CC1	none (no result: KCNQ2 enhance)
CCCn1c2ccccc2c2cnn(CC(=O)N3CCN(C4CCCCC4)CC3)c(=O)c21	KCNQ2 enhance 9 | Kir21 conf inh inactive | HEK293 ctr inactive | CHO-K1 Tl ctr inactive | KCNQ1 pot spec 35 | KCNQ2 pot confirm 20 | Kir2-1 sel inactive | KCNQ2 W236L pot inactive
c1coc(CN=C2NC(=NCc3ccco3)c3ccccc32)c1	none (no result: KCNQ2 enhance) | Kir21 conf inh 35% | HEK293 ctr inactive
O=C(O)c1ccc(Nc2cc(Cl)c3nonc3c2[N+](=O)[O-])cc1	none
CCc1ccc(OCCNC(=O)c2ccccc2SCc2ccccc2)cc1	none (no result: KCNQ2 enhance)
CC1(c2ccccc2Cl)NC(=O)N(CC(=O)NCc2ccc3c(c2)OCO3)C1=O (stereo not drawn)	none
Cc1ccc(O)c(O)c1	none (no result: KCNQ2 enhance)
CNC(=O)COC(=O)c1cc(-c2ccco2)nc2ccccc12	none (no result: KCNQ2 enhance)
CCCCCN=C(N)N/N=C/c1c[nH]c2ccc(OC)cc12	KCNQ2 enhance 8.8 | Kir21 conf inh inactive | HEK293 ctr inactive | CHO-K1 Tl ctr 51 | KCNQ1 pot spec inactive | KCNQ2 pot confirm inactive | Kir2-1 sel inactive
CC1CCCCC1n1c(=S)[nH]c2ccccc2c1=O (stereo not drawn)	KCNQ2 enhance 6.64 | Kir21 conf inh inactive | HEK293 ctr 207.5% | CHO-K1 Tl ctr 0.6 | KCNQ1 pot spec 19.8 | KCNQ2 pot confirm 19.1 | Kir2-1 sel inactive | KCNQ2 W236L pot inactive
CC(C)C(NC(=O)c1ccc(F)cc1)C(=O)NCC1CCCO1 (stereo not drawn)	none (no result: KCNQ2 enhance)
COCCn1nnnc1C(c1ccc(OC)c(OC)c1)N1CCN(C(=O)c2ccco2)CC1 (stereo not drawn)	none
COc1ccc(/C=C2\C(=O)c3ccccc3OC2c2ccccc2)cc1 (stereo not drawn)	none (no result: KCNQ2 enhance)
Cc1cc2ccccc2nc1SCC(=O)NC1CCCCC1	KCNQ2 enhance 11 | Kir21 conf inh inactive | HEK293 ctr inactive | CHO-K1 Tl ctr inactive | KCNQ1 pot spec inactive | KCNQ2 pot confirm 11 | Kir2-1 sel inactive | KCNQ2 W236L pot inactive
COc1cccc2sc(Nc3nnc(-c4ccccc4Cl)o3)nc12	KCNQ2 enhance 21.4 | Kir21 conf inh inactive | HEK293 ctr 379.0% | CHO-K1 Tl ctr inactive | KCNQ1 pot spec inactive | KCNQ2 pot confirm 38.1 | Kir2-1 sel inactive | KCNQ2 W236L pot inactive
COc1cccc(NC(=O)CSc2nnc3ccc(-c4ccccn4)nn23)c1	none (no result: KCNQ2 enhance)
CC(C)CC1NC(=O)N(Cc2nc3ccccc3s2)C1=O (stereo not drawn)	none (no result: KCNQ2 enhance)
O=C(NC(=S)Nc1ccccn1)c1cc(-c2ccccc2)nc2ccccc12	none
CCOC(=O)N1CCN(C(=O)CSc2nc(=O)n3ccc(C)cc3n2)CC1	none
O=C(Nc1ccc(Cl)cc1)c1cc(Br)ccc1OCC(=O)N1CCOCC1	none (no result: KCNQ2 enhance)
O=C(NC(=S)Nc1ccccc1N1CCCCC1)c1ccco1	none
COc1ccc(OC)c(-c2csc(NC(=O)CSCc3c(C)noc3C)n2)c1	none (no result: KCNQ2 enhance)

From PubChem
